This is a sample that favours compounds with a hit; in the whole collection about 11% have one here.
PNC inhibitor: perinucleolar compartment assembly inhibition; PC3M PTB-GFP, PNC prevalence imaging, 16 h; stronger effect = lower value; hit rate 3.1% among 140,000; AID 2417; activity change (PNC), negative = inhibition, % at 10 µM;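 active means readout at or below -70, meaning at least 70% loss of cells showing the perinucleolar compartment, a nuclear body marking cancer cells; inconclusive means readout between -30 and a set limit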
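Read-out is percentage of cells bearing a perinucleolar compartment, from automated 20x imaging of fixed, Hoechst-stained PC3M PTB-GFP cells. Cells were seeded 4 h, then exposed 16 h to compound (23 nl of library stock) in duplicate plates.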
IMPase cell inh: cell-permeable inhibitors of inositol monophosphatase (IMPase) | P97697 | CHO-M1 cells, IP1 accumulation, HTRF TR-FRET ratio | inhibition (IP1 accumulation), % at 46.1 µM | 120,000 tested, under 10 active | AID 901; active means well fitted curve in the direction sought with a large enough effect in the signal ratio, not every such curve was filed as active; inconclusive means small, poorly fitted or top-dose-only effect, or a change in a side signal; inactive means no such curve, though single readings can be large or run the other way; the % refers to the signal ratio;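 further: cells stimulated with carbachol in lithium chloride buffer; higher means more IMPase inhibition seen as more IP1 and lower FRET ratio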
Target sequence (P97697 whole entry, looked up): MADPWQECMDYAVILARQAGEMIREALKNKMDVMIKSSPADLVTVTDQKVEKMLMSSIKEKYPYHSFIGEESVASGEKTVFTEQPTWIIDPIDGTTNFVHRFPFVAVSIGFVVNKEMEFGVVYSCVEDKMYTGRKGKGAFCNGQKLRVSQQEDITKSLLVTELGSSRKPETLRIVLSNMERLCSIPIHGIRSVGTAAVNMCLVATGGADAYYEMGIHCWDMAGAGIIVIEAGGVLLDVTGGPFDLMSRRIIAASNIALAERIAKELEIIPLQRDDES
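In this qHTS, compounds (final up to 46 uM) act on CHO-M1 cells that are then activated through the M1 receptor with carbachol, in pH 7.4 buffer containing 50 mM LiCl, for 30 min. IP1 accumulation is quantified by the IP-One immunoassay.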
IMPase Li inh: membrane-permeable IMPase blocker, potentiated with lithium; hit rate 0.35% among 210,000; AID 1457; CHO-M1 cells, IP1 TR-FRET (IP-One), carbachol + lithium; Potency, µM (titrated, usually from 59.4 µM), usual class: inhibitors;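 further: IP1 builds up when IMPase is blocked and the TR-FRET signal falls; nearly all actives have a fitted effect of over 50% in size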
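Test compounds were applied to CHO-M1 cells previously cultured for 16–30 h at 2000 per well. A small lithium amount accompanied them; after 30 min at 37C, IP1 was quantified by TR-FRET.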
ALDH1A1 inh: inhibitors of human aldehyde dehydrogenase 1A1; P00352; Purified ALDH1A1, NADH fluorescence, propionaldehyde substrate; Potency, µM (series often up to 75.3 µM), usual class: inhibitors; hit rate 7.3% among 220,000; active means well fitted inhibition curve with a large enough effect, not every such curve was filed as active; inconclusive means small, poorly fitted or top-dose-only effect, or another doubt; inactive means no such curve, though single readings can be large or run the other way
HPGD block: inhibitors of human 15-hydroxyprostaglandin dehydrogenase (HPGD). P15428. purified HPGD, NADH fluorescence kinetic, PGE2 substrate. Potency, µM, actives largely listed as inhibitors. hit rate 4.3% among 150,000. AID 894; active means well fitted inhibition curve with a large enough effect, not every such curve was filed as active; inconclusive means small, poorly fitted or top-dose-only effect, or another doubt; inactive means no such curve, though single readings can be large or run the other way
Target sequence (P15428 whole entry, looked up): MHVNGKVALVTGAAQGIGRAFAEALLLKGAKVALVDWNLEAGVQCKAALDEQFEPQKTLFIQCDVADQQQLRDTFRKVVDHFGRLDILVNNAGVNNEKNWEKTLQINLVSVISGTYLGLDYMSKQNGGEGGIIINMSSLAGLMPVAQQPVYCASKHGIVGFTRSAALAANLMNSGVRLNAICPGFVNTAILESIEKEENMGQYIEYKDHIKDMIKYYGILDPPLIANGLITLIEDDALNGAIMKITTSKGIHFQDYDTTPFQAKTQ
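20 nM HPGD preincubated 15 min at room temperature with compound in 50 mM Tris-HCl pH 8, 0.01% Tween 20. Started with 1 mM NAD+ and 30 uM prostaglandin E2; NADH fluorescence (360/450 nm) read 5 times over 30-s intervals, last minus first.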
NPSR antagonist: antagonists of human neuropeptide S receptor cAMP signaling; Q6W5P4; CHO-NPSR cells, cAMP TR-FRET, antagonist mode; Potency, µM (highest dose often 38.3 µM), actives largely listed as inhibitors; hit rate 1% among 220,000; AID 1461; further: nearly all actives have a fitted effect of over 50% in size
Large screens that a line does not name were inactive. Unless noted, the call rests on the fitted dose curve; in most records, active means well fitted curve in the direction sought with a large enough effect; inconclusive means small, poorly fitted or top-dose-only effect, or another doubt; inactive means no such curve, though single readings can be large; an effect the other way counts as inactive or inconclusive.

O=C(NC(=S)N1CCN(c2ccc([N+](=O)[O-])cc2)CC1)c1ccc(F)cc1	PNC inhibitor inconclusive, ALDH1A1 inh 7.08µM (no result: IMPase cell inh)
CCOC(=O)c1c(C)[nH]c(C(=O)CN2CCN(CC)CC2)c1C	none (no result: PNC inhibitor, IMPase cell inh, IMPase Li inh, ALDH1A1 inh, HPGD block)
COc1cccc(C2c3c(oc4ccc(F)cc4c3=O)C(=O)N2CCCN2CCOCC2)c1 (centres undefined)	none
CCOC(=O)CSC1=Nc2ccccc2C2=NC(CC(=O)NCc3ccc4c(c3)OCO4)C(=O)N12 (centres undefined)	PNC inhibitor inconclusive, ALDH1A1 inh inconclusive
O=C(O)C1CCc2sc3[nH]c(=S)n(-c4ccccc4)c(=O)c3c21 (centres undefined)	none (no result: PNC inhibitor, IMPase cell inh, IMPase Li inh, ALDH1A1 inh, HPGD block)
CC(=O)n1c2ccccc2c2ccccc21	none
Cc1[nH]n(-c2ncc(-c3ccccc3)s2)c(=O)c1C(c1ccc(Cl)cc1)C(C#N)C#N (centres undefined)	ALDH1A1 inh 28µM, HPGD block 25µM, NPSR antagonist inconclusive (no result: IMPase cell inh)
Cc1cc(-c2n[nH]c(=S)o2)c(C)n1-c1ccccc1	PNC inhibitor inconclusive, ALDH1A1 inh 3.5µM
CCCC(C)n1[nH]c(=O)cc1N (centres undefined)	none
Cc1ccc(-n2nc(C)c3c2OC(N)=C(C#N)C3c2ccoc2)cc1 (centres undefined)	ALDH1A1 inh 0.891µM
Cc1ccsc1C(=O)Nc1ccc2c(c1)OCCO2	HPGD block 31.6µM
Cc1cccc(OC(=O)C2C(c3ccccc3)C(C(=O)O)C2c2ccccc2)c1 (centres undefined)	PNC inhibitor inconclusive, ALDH1A1 inh inconclusive
CN1CCN(c2ccc(NC(=O)c3ccc4c(c3)OCO4)cc2)CC1	none
O=C(CN1CCN(c2ncc(C(F)(F)F)cc2Cl)CC1)N1CCN(c2ncc(C(F)(F)F)cc2Cl)CC1	ALDH1A1 inh 4µM, NPSR antagonist inconclusive
O=C(Nc1cccc(C(F)(F)F)c1)C1CCCN(c2ncccn2)C1 (centres undefined)	none
c1ccc2c(c1)[nH]c1nc(SCCN3CCOCC3)nnc12	ALDH1A1 inh inconclusive, HPGD block 32µM
Cc1cc(NC(=O)CSc2nc(-c3ccco3)cc(C(F)(F)F)n2)no1	PNC inhibitor -116
O=C(CN1CCN(S(=O)(=O)c2ccc(Cl)cc2)CC1)Nc1ccc(F)cc1F	ALDH1A1 inh inconclusive
O=C(NNc1nc2cc3c(cc2s1)OCO3)c1ccc(F)cc1	PNC inhibitor -119, ALDH1A1 inh inconclusive, HPGD block 25µM (no result: IMPase cell inh)
Cc1[nH]c(=O)c(C(=O)c2ccccc2O)cc1C(=O)O	none (no result: PNC inhibitor, IMPase cell inh, HPGD block)
CC(=O)N1c2ccccc2C(C)CC12CCCCC2 (centres undefined)	PNC inhibitor -83
COc1ccccc1Cc1nnnn1CC(=O)O	PNC inhibitor inconclusive
Cc1cccc(NC(=S)NNC(=O)c2csc(C(C)C)c2)c1	PNC inhibitor inconclusive, ALDH1A1 inh 12.6µM
CC1(C)CC(=O)C(C=NCCN2CCN(C(=O)CC3CCCC3)CC2)=C(O)C1	ALDH1A1 inh inconclusive
CN(C)C(=O)Nc1ccc(Cl)c(Cl)c1	none (no result: PNC inhibitor, IMPase cell inh, NPSR antagonist)
CC(C)(C)OC(=O)N1CCC(C(=O)N[C@@H](Cc2ccccc2)C(=O)O)(c2ccccc2)CC1	none (no result: IMPase cell inh)
O=C(CN1C(=O)CCC1=O)c1ccc(-c2ccccc2)cc1	PNC inhibitor -82 (no result: IMPase cell inh)
CN1CCN(S(=O)(=O)c2ccc(NC(=S)NC(=O)c3ccccc3)cc2)CC1	ALDH1A1 inh 25µM, HPGD block inconclusive
O=C(Cn1c(=O)n(Cc2ccco2)c(=O)c2c3c(sc21)CCCCC3)Nc1ccccc1	ALDH1A1 inh 7.1µM, HPGD block inconclusive, NPSR antagonist inconclusive
Cc1cc(C(=O)NCCC2=CCCCC2)c(C)o1	PNC inhibitor -81, ALDH1A1 inh 11µM, HPGD block inconclusive
CCCC(=O)N(C)c1nnc(-c2ccc(OC)cc2)s1	ALDH1A1 inh 28µM
CCOC(=O)c1c(-c2cccc([N+](=O)[O-])c2)csc1NC(=O)C1CCCCC1	ALDH1A1 inh inconclusive, NPSR antagonist 10µM
CN(CC(=O)Nc1ccc(F)c(F)c1)S(=O)(=O)c1cccc2nsnc12	none
